Among all 5,500 compounds or so, about 2,000 (36%) were called active. Inconclusive results (about 18%) are left out. No stated cut-off is given here; in the data, active means normalized growth mostly below about 0.91 (no sharp cut-off); inconclusive means no clear call, values can overlap the other calls; inactive means mostly above about 0.92. Some of the results follow.
Assay: chemical genetic growth profiling, strain panel (AID 1159580);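 further: tested at 20 µM; growth read once vehicle control cultures reached saturation at 30 °C; 1 = growth at the plate median or of vehicle wells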
Conditions: growth OD

Measured: normalized growth

CC(=O)CC(c1ccccc1)c1c(O)c2ccccc2oc1=O (configuration not stated)
inactive: S. cerevisiae deletion strains, locus YJR075W, strain HOC1, stronger effect = lower value 0.981 | S. cerevisiae deletion strains, locus YKL009W, strain mrt4, stronger effect = lower value 1 | S. cerevisiae deletion strains, locus YKL068W, stronger effect = lower value 1 | S. cerevisiae deletion strains, locus YKL085W, strain MDH1 (second series), stronger effect = lower value 0.954 | S. cerevisiae deletion strains, locus YKL085W, strain MDH1, stronger effect = lower value 0.954 | S. cerevisiae deletion strains, locus YKL160W, strain elf1, stronger effect = lower value 1 | S. cerevisiae deletion strains, locus YKL190W, strain CNB1, stronger effect = lower value 1.01 | S. cerevisiae deletion strains, locus YKR001C, strain vps1, stronger effect = lower value 1.02 | S. cerevisiae deletion strains, locus YKR026C, strain gcn3, stronger effect = lower value 0.992 | S. cerevisiae deletion strains, locus YKR091W, strain srl3, stronger effect = lower value 0.995 | S. cerevisiae deletion strains, locus YLL001W, strain dnm1, stronger effect = lower value 0.993 | S. cerevisiae deletion strains, locus YLL026W, stronger effect = lower value 0.988 | S. cerevisiae deletion strains, locus YLL041C, strain sdh2, stronger effect = lower value 0.997 | S. cerevisiae deletion strains, locus YLR027C, strain aat2, stronger effect = lower value 1 | S. cerevisiae deletion strains, locus YLR039C, strain RIC1, stronger effect = lower value 0.986 | S. cerevisiae deletion strains, locus YLR058C, strain SHM2, stronger effect = lower value 1.01 | S. cerevisiae deletion strains, locus YLR102C, strain apc9, stronger effect = lower value 1.01 | S. cerevisiae deletion strains, locus YLR113W, strain HOG1, stronger effect = lower value 0.922 | S. cerevisiae deletion strains, locus YLR221C, strain rsa3, stronger effect = lower value 1.01 | S. cerevisiae deletion strains, locus YLR258W, strain gsy2, stronger effect = lower value 1 | S. cerevisiae deletion strains, locus YLR262C, strain YPT6 (second series), stronger effect = lower value 0.881 | S. cerevisiae deletion strains, locus YLR262C, strain YPT6, stronger effect = lower value 0.99 | S. cerevisiae deletion strains, locus YLR268W, strain sec22, stronger effect = lower value 1.03 | S. cerevisiae deletion strains, locus YLR320W, strain mms22, stronger effect = lower value 1.01 | S. cerevisiae deletion strains, locus YLR330W, strain CHS5, stronger effect = lower value 1 | S. cerevisiae deletion strains, locus YLR342W, strain FKS1 (second series), stronger effect = lower value 1.02 | S. cerevisiae deletion strains, locus YLR342W, strain FKS1, stronger effect = lower value 0.995 | S. cerevisiae deletion strains, locus YLR357W, strain rsc2, stronger effect = lower value 1.03 | S. cerevisiae deletion strains, locus YLR370C, strain arc18, stronger effect = lower value 0.993 | S. cerevisiae deletion strains, locus YLR371W, strain rom2, stronger effect = lower value 1.02 | S. cerevisiae deletion strains, locus YLR384C, strain iki3, stronger effect = lower value 0.986 | S. cerevisiae deletion strains, locus YLR418C, strain cdc73, stronger effect = lower value 1.06 | S. cerevisiae deletion strains, locus YML016C, strain PPZ1, stronger effect = lower value 1.01 | S. cerevisiae deletion strains, locus YML032C, strain rad52, stronger effect = lower value 1.03 | S. cerevisiae deletion strains, locus YML120C, strain ndi1, stronger effect = lower value 1 | S. cerevisiae deletion strains, locus YML124C, strain tub3, stronger effect = lower value 1.01 | S. cerevisiae deletion strains, locus YMR058W, strain fet3, stronger effect = lower value 1.01 | S. cerevisiae deletion strains, locus YMR078C, strain ctf18, stronger effect = lower value 1.02 | S. cerevisiae deletion strains, locus YMR125W, strain sto1, stronger effect = lower value 1.01 | S. cerevisiae deletion strains, locus YMR129W, stronger effect = lower value 1 | S. cerevisiae deletion strains, locus YMR205C, strain PFK2, stronger effect = lower value 1.01 | S. cerevisiae deletion strains, locus YMR223W, strain ubp8, stronger effect = lower value 1.01 | S. cerevisiae deletion strains, locus YMR231W, strain pep5, stronger effect = lower value 1 | S. cerevisiae deletion strains, locus YMR263W, strain SAP30, stronger effect = lower value 1.01 | S. cerevisiae deletion strains, locus YMR307W, strain GAS1, stronger effect = lower value 1.05 | S. cerevisiae deletion strains, locus YNL067W, strain RPL9B, stronger effect = lower value 1.01 | S. cerevisiae deletion strains, locus YNL071W, strain lat1, stronger effect = lower value 1 | S. cerevisiae deletion strains, locus YNL128W, strain TEP1, stronger effect = lower value 1.03 | S. cerevisiae deletion strains, locus YNL153C, strain GIM3, stronger effect = lower value 1 | S. cerevisiae deletion strains, locus YNL183C, strain NPR1, stronger effect = lower value 0.942 | S. cerevisiae deletion strains, locus YNL209W, strain ssb2, stronger effect = lower value 0.998 | S. cerevisiae deletion strains, locus YNL233W, strain BNI4, stronger effect = lower value 1.01 | S. cerevisiae deletion strains, locus YNL248C, strain rpa49, stronger effect = lower value 1.01 | S. cerevisiae deletion strains, locus YNL250W, strain rad50, stronger effect = lower value 1.05 | S. cerevisiae deletion strains, locus YNL271C, strain bni1, stronger effect = lower value 1.01 | S. cerevisiae deletion strains, locus YNL298W, strain CLA4, stronger effect = lower value 1.03 | S. cerevisiae deletion strains, locus YNL307C, strain MCK1, stronger effect = lower value 1.06 | S. cerevisiae deletion strains, locus YNL322C, strain KRE1 (second series), stronger effect = lower value 0.989 | S. cerevisiae deletion strains, locus YNL322C, strain KRE1, stronger effect = lower value 1.02 | S. cerevisiae deletion strains, locus YNR049C, strain mso1, stronger effect = lower value 0.995 | S. cerevisiae deletion strains, locus YNR052C, strain pop2, stronger effect = lower value 1.03 | S. cerevisiae deletion strains, locus YOL006C, strain TOP1, stronger effect = lower value 1 | S. cerevisiae deletion strains, locus YOL012C, strain htz1 1.19 | S. cerevisiae deletion strains, locus YOL147C, strain pex11, stronger effect = lower value 1.01 | S. cerevisiae deletion strains, locus YOR001W, strain rrp6, stronger effect = lower value 1.02 | S. cerevisiae deletion strains, locus YOR061W, strain CKA2, stronger effect = lower value 1.01 | S. cerevisiae deletion strains, locus YOR069W, strain VPS5, stronger effect = lower value 1 | S. cerevisiae deletion strains, locus YOR070C, strain gyp1, stronger effect = lower value 0.996 | S. cerevisiae deletion strains, locus YOR080W, strain dia2, stronger effect = lower value 1 | S. cerevisiae deletion strains, locus YOR083W, strain WHI5, stronger effect = lower value 1.01 | S. cerevisiae deletion strains, locus YOR106W, strain vam3, stronger effect = lower value 0.992 | S. cerevisiae deletion strains, locus YOR136W, strain idh2, stronger effect = lower value 1.03 | S. cerevisiae deletion strains, locus YOR144C, strain elg1, stronger effect = lower value 1.01 | S. cerevisiae deletion strains, locus YOR184W, strain ser1, stronger effect = lower value 1.04 | S. cerevisiae deletion strains, locus YOR231W, strain MKK1, stronger effect = lower value 0.983 | S. cerevisiae deletion strains, locus YOR265W, strain rbl2, stronger effect = lower value 0.984 | S. cerevisiae deletion strains, locus YOR270C, strain vph1, stronger effect = lower value 1.02 | S. cerevisiae deletion strains, locus YOR290C, strain snf2, stronger effect = lower value 1.01 | S. cerevisiae deletion strains, locus YOR316C, strain cot1, stronger effect = lower value 1.01 | S. cerevisiae deletion strains, locus YPL051W, strain arl3, stronger effect = lower value 0.994 | S. cerevisiae deletion strains, locus YPL055C, strain LGE1, stronger effect = lower value 1.05 | S. cerevisiae deletion strains, locus YPL078C, strain atp4, stronger effect = lower value 1.02 | S. cerevisiae deletion strains, locus YPL106C, strain sse1, stronger effect = lower value 1.02 | S. cerevisiae deletion strains, locus YPL240C, strain hsp82, stronger effect = lower value 1 | S. cerevisiae deletion strains, locus YPL241C, strain CIN2, stronger effect = lower value 1.01 | S. cerevisiae deletion strains, locus YPL256C, strain CLN2, stronger effect = lower value 0.955 | S. cerevisiae deletion strains, locus YPR119W, strain clb2, stronger effect = lower value 1.01 | S. cerevisiae deletion strains, locus YPR141C, strain kar3, stronger effect = lower value 1.01 | S. cerevisiae deletion strains, locus YPR163C, strain tif3, stronger effect = lower value 1.02 | S. cerevisiae deletion strains, locus YPR167C, strain met16, stronger effect = lower value 1.01 | S. cerevisiae deletion strains, strain wtn01, stronger effect = lower value 1 | S. cerevisiae strains, strain wild type, stronger effect = lower value 1.02

— PubChem BioAssay AID1159580 (chemical genetic matrix, 2015)
